{"source": "PubChem BioAssay", "data": [{"experiment": "COS7 lysate on small-molecule microarray, probe aHis, 635 nm (AID 1123);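 also: z-score combines 667nm fluorescence intensity with signal-to-noise per printed compound spot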", "conditions": "COS7 cell lysate, fluorescence, higher = more signal", "values": [{"smiles": "CC(C)[Si]1(C(C)C)OCc2cc(C3CC3)nc(-c3ccc(Oc4ccccc4)cc3)c21", "composite z-score": 0.0215}, {"smiles": "O=C1NC(=O)C2C1C=CC(C(O)c1ccco1)N2Nc1ccc(Cl)cc1Cl", "note": "(stereo unspecified)", "composite z-score": 1.28}, {"smiles": "Cc1ccc(N2C(=O)c3ccccc3[C@@H](C(=O)NCCCN(C)C)[C@@H]2c2ccc(CO)cc2)nc1", "composite z-score": -0.515}, {"smiles": "CCCCCCc1nc(Cc2cc(OC)c(OC)c(OC)c2)cc2c1[Si](C(C)C)(C(C)C)OC2", "composite z-score": 0.157}, {"smiles": "CCOC(=O)C1=C[C@@H](C(C)(C)C)N(S(=O)(=O)c2ccc(C)cc2)[C@H]1c1cccc2ccccc12", "composite z-score": 1.76}, {"smiles": "COc1cc2c(cc1O)C(c1cccs1)N(Cc1cc3c(cc1Br)OCO3)CC2", "note": "(stereo unspecified)", "composite z-score": 2.92}, {"smiles": "C=CCNC(=O)[C@@H]1[C@H]2C(=O)O[C@H](c3ccccc3)[C@H](c3ccccc3)N2[C@H](c2ccccc2OCCO)[C@@]12C(=O)Nc1ccc(C#CCC(C(=O)OC)C(=O)OC)cc12", "composite z-score": 1.66}, {"smiles": "C=CCN1C(=O)[C@]2(CCS(=O)(=O)c3ccccc3)N=C(c3ccc(OCCCO)cc3)O[C@@H]2c2ccccc21", "composite z-score": 3.23}, {"smiles": "CC(c1ccccc1)C(O)C1C=CC2C(=O)N(C)C(=O)C2N1Nc1ccccc1", "note": "(stereo unspecified)", "composite z-score": 2.5}, {"smiles": "N#Cc1ccc(NN2C(C(O)c3ccc(Br)cc3)C=CC3C(=O)N(c4ccccc4)C(=O)C32)cc1", "note": "(stereo unspecified)", "composite z-score": 3.24}, {"smiles": "COc1ccc([Si](C)(C)[C@@H]2[C@@H](CCO)O[C@]3(C(=O)N(Cc4cccc(NC(=O)[C@H](C)O)c4)c4ccccc43)[C@H]2C)cc1", "composite z-score": 1.61}, {"smiles": "CCCCC(CC)C(O)C1C=CC2C(=O)N(C)C(=O)C2N1Nc1ccccc1", "note": "(stereo unspecified)", "composite z-score": 1.99}, {"smiles": "COCCOC(=O)N1C(=O)[C@@]2(c3cc(C#CCCO)ccc31)[C@H](c1ccc(OCCO)cc1)N1[C@H](c3ccccc3)[C@H](c3ccccc3)OC(=O)[C@H]1[C@@H]2C(=O)Nc1nc2ccccc2s1", "composite z-score": 0.556}, {"smiles": "[N-]=[N+]=NCc1ccccc1[C@@H]1OC(c2ccc(OCCCO)cc2)=N[C@]1(CCS(=O)(=O)c1ccccc1)C(=O)O", "composite z-score": 1.6}, {"smiles": "O=C1C[C@]2(c3ccc([N+](=O)[O-])cc3)C(=O)N(C3CC3)c3cc(CO)ccc3[C@H]2N1CC12CC3CC(CC(C3)C1)C2", "composite z-score": 0.422}, {"smiles": "CCCC[C@@H]1C[C@H]1[C@@H](NC(=O)c1cccs1)c1ccccc1C(F)(F)F", "composite z-score": 2.62}, {"smiles": "O=C(Cc1ccccc1)[C@H]1C2C=CCCC(c3ccccc3)=C2CN1Cc1ccccc1", "note": "(stereo partly specified)", "composite z-score": -0.328}, {"smiles": "COC(=O)[C@]1(CCS(=O)(=O)c2ccccc2)N=C(c2ccc(OCCCO)cc2)O[C@@H]1c1ccccc1N=[N+]=[N-]", "composite z-score": 2.93}, {"smiles": "COCCOC(=O)N1C(=O)[C@@]2(c3cc(C#CC4=CCCCC4)ccc31)[C@H](c1ccccc1OCCO)N1[C@H](c3ccccc3)[C@H](c3ccccc3)OC(=O)[C@H]1[C@@H]2C(=O)N1CCN(c2ncccn2)CC1", "composite z-score": 0.634}, {"smiles": "CN(C)C(=O)[C@@]1(Cc2ccccc2)N=C(c2ccc(OCCCO)cc2)O[C@H]1c1ccccc1", "composite z-score": 2.69}, {"smiles": "COc1ccc(C#Cc2ccc3c(c2)[C@]2(C(=O)N3)[C@H](C(=O)O)[C@H]3C(=O)O[C@H](c4ccccc4)[C@H](c4ccccc4)N3[C@@H]2c2ccc(O)cc2)cc1", "composite z-score": 1.15}, {"smiles": "CCCCC[C@H]1OC[C@@]23C=C(Br)[C@@H](CC12)[C@@]1(CO1)C3=O", "note": "(stereo partly specified)", "composite z-score": -0.0346}, {"smiles": "CC1CC/C=C\\[C@H]2OC34C=CCN(c5ccc(Cl)cc5)C(=O)[C@H]3N(C(C)CO)C(=O)[C@]4(C)C2C(=O)O1", "note": "(stereo partly specified)", "composite z-score": -0.66}, {"smiles": "COc1cc2c(cc1O)C(C1CC1)N(Cc1cccc(OC(F)(F)F)c1)CC2", "note": "(stereo unspecified)", "composite z-score": 1.06}, {"smiles": "COc1cc(C(O)C2C=CC3C(=O)N(C)C(=O)C3N2Nc2ccccc2)cc(OC)c1OC", "note": "(stereo unspecified)", "composite z-score": 3.2}, {"smiles": "[N-]=[N+]=NCc1ccccc1[C@H]1OC(c2ccc(OCCCO)cc2)=N[C@@]1(Cc1ccccc1N=[N+]=[N-])C(=O)NCC(O)CO", "note": "(stereo partly specified)", "composite z-score": 1.8}, {"smiles": "COC(=O)[C@@]1(Cc2ccc(OC)cc2)[C@H]2c3cc(C(=O)N(C)C)n(Cc4ccc(OC(F)(F)F)cc4)c3C[C@H]2CN1C(=O)c1ccccc1", "composite z-score": 1.74}, {"smiles": "C=C(/C(=C/C[C@H](OC(C)=O)c1ccc(CO)o1)c1cnc2ccccc2c1)C(C)C", "composite z-score": 0.948}, {"smiles": "Cc1ccc(S[C@]2(C(=O)NCc3ccccc3)CC(=O)N(C3CCCCC3)[C@@H]2c2ccc(CO)cc2I)cc1", "composite z-score": 2.13}, {"smiles": "COc1ccc([Si](C)(C)[C@@H]2[C@@H](CC(=O)N3Cc4ccccc4C[C@H]3CO)O[C@]3(C(=O)N(Cc4ccc(N5C(=O)c6cccc7cccc5c67)cc4)c4ccccc43)[C@H]2C)cc1", "composite z-score": 1.25}, {"smiles": "CCOC(=O)C[C@H]1[C@H](OC(=O)c2ccccc2-c2ccccc2)[C@@H](NC(=O)c2ccc3ccccc3n2)c2cc(OCCCO)ccc2N1C(=O)Cc1ccc(OC)cc1", "composite z-score": 0.428}, {"smiles": "CCOc1cc(C(O)C2C=CC3C(=O)NC(=O)C3N2Nc2ccc(Cl)cc2Cl)ccc1O", "note": "(stereo unspecified)", "composite z-score": 1.23}, {"smiles": "Cc1ccc(NN2C(C(O)c3c(F)cccc3Cl)C=CC3C(=O)N(C4CCCCC4)C(=O)C32)cc1", "note": "(stereo unspecified)", "composite z-score": 2.38}, {"smiles": "CCOC(=O)C[C@H]1[C@H](OC(=O)c2ccc(-c3ccccc3)cc2)[C@@H](NC(=O)CC(C)C)c2cc(OCCCO)ccc2N1C(=O)c1ccc2ccccc2n1", "composite z-score": 1.19}, {"smiles": "COC(=O)[C@@]1(Cc2ccccc2)[C@H]2c3cc(C(=O)N4CCCC4)n(CCc4ccccn4)c3C[C@H]2CN1C(=O)c1ccccc1", "composite z-score": 3.46}, {"smiles": "Cc1ccc(S[C@]2(C(=O)NC(C)C)CC(=O)N(Cc3cc(C(F)(F)F)cc(C(F)(F)F)c3)[C@@H]2c2ccc(CO)cc2)cc1", "composite z-score": 0.596}]}]}
